# The list is not random: actives were taken first. Their share in the collection is about 9.6%.
# PTEN del growth: growth suppressors of cells with PTEN tumor suppressor deletion; AID 827; 140,000 tested, 1.2% active; viability, % at 10 µM; HCT116 PTEN-null viability, CellTiter-Glo, 60 h; hits give low values;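 active = viability at or below a set limit, 4 SD under the median of all tested compounds, cut at about 3.7% in these data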;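 also: PTEN knockout HCT116 line with beta catenin targeted HCT116 as companion control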
# Ins promoter up: MIN6 insulin promoter up-regulation; 190,000 tested, 0.3% active; MIN6 insulin promoter-GFP reporter, high-content imaging; hits give high values; z-score at 5 µM;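 active = z-score above 3 at 5 µM with at least 500 cells counted in the well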
# Autophagy HCS: autophagy modulation, high-content screen. MEF GFP-LC3 puncta imaging; test concentration mostly 10 µM. calls only at 10 µM (by protocol). 190,000 tested, 0.98% active;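 active = percentage of spot-positive cells more than 3 SD above its plate mean, without a fluorescence outlier flag or 80% toxicity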;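 also: spot-positive cell cutoff set from DMSO-treated cells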
# HCT116 bCat-KO: beta-catenin-lacking colon tumor cell growth suppression | HCT116 beta-catenin knockout viability, CellTiter-Glo, 60 h; hits give low values | viability, % at 10 µM | 140,000 tested, 1.5% active;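 active = viability at or under a set limit, the compound median less 4 SD, cut at about 6% in these data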;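 also: 0% = Hyamine 1622 control at 20 µM and 100% = untreated cell control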
# Lmaj promast: inhibitors of Leishmania major promastigote growth. 200,000 tested, 9% active. Leishmania major promastigotes, resazurin fluorescence viability. inhibition, % at 10 µM; in the data active = inhibition above about 50%;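 also: promastigotes grown with compound for 44 hours at 28 °C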
# Insulin prom inh: TRM-6 insulin promoter activity inhibition. TRM-6 cells (human fetal islet line), insulin promoter-eGFP reporter, imaging; reporter expression induced with tamoxifen. inhibition, % at 2 µM. 130,000 tested, 0.9% active. AID 1273;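 active = inhibition above the mean plus 3 SD, with well images judged a real hit on visual review, cut at about 60% in these data, passing the limit was not always enough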
# Starred values were filed as active, the others as inactive; i = inactive; ? = inconclusive; nt = no result shown; + = active, no number.
SMILES,PTEN del growth,Ins promoter up,Autophagy HCS,HCT116 bCat-KO,Lmaj promast,Insulin prom inh
Nn1c(SCc2nc3ccccc3[nH]2)nnc1-c1cccnc1,93.2,nt,i,90.2,-5.3,-14.3
COCCn1nnnc1CN(CCc1ccc(OC)c(OC)c1)Cc1cc2ccc(C)cc2[nH]c1=O,94.3,-0.06,+,79.6,97.3*,nt
CN(C)c1ccc(NC(=O)CN2CCN(S(=O)(=O)c3cc(Cl)ccc3Cl)CC2)cc1,95.4,0.71,i,98.1,20.0,-1.3
O=C(CSc1nncn1-c1ccccc1)c1c[nH]c2ccccc12,nt,0.81,i,nt,7.6,35.3
O=C(CCCN1C(=O)c2ccccc2C1=O)Nc1ccccn1,97.1,nt,i,97.7,-6.6,-6.8
CN(Cc1ccccc1)C(=O)Cn1nc(C(F)(F)F)c2c1CCC2,90.8,1.15,i,84.0,-1.9,-14.3
O=S(=O)(NCc1ccc2c(c1)OCO2)c1cccc2cccnc12,103.7,1.3,i,94.0,92.3*,0.0
NC(=O)c1ccc(NC(=O)COC(=O)c2c3c(nc4ccccc24)/C(=C\c2cccs2)CCC3)cc1,1.8*,-3.07,i,1.8*,14.5,-58.7
O=C(c1cc(-c2ccccc2)n[nH]1)N1CCc2c([nH]c3ccccc23)C1c1ccccn1 (centres undefined),nt,nt,i,nt,85.7*,nt
Cc1ccc(NC2=C(N3CCCCC3)C(=O)c3ccccc3C2=O)cc1,73.1,-1.41,i,36.9,97.1*,-10.0
Cc1ccc2nc(N3C(=O)CNC3=S)sc2c1,nt,-1.03,nt,nt,nt,nt
COC(=O)c1cc(=O)n(Cc2ccc(OC)cc2)c(=NCc2ccc(OC)cc2)s1,nt,-0.34,i,nt,7.2,nt
COc1cccc(-c2cc(C(=O)Nc3ccc4c(c3)OCCO4)c3ccccc3n2)c1,86.4,-4.93,i,80.6,-2.3,13.6
COc1ccc(/C=C/C(=O)NC(=S)Nc2ccc(C(=O)O)cc2)cc1,83.7,0.26,i,79.8,68.9*,27.0
COc1ccc(N=C(C)C2=C(O)c3ccccc3C2=O)cc1,93.3,-0.09,i,85.8,56.2*,16.2
OCCOc1cccc(CN2CCC(CO)(CCOc3ccccc3)CC2)c1,nt,-0.37,i,nt,-4.5,nt
COCCn1c(SCC(=O)Nc2ncc(C)s2)nc2sc3c(c2c1=O)CCC3,78.1,-0.75,i,75.4,26.8,-11.5
Cc1ccc(NC(=O)CCl)c(C)c1,nt,3.51*,i,nt,5.3,nt
CCOc1ccc(C(=O)/C=C/c2ccc(OC)c(OC)c2)cc1,nt,-0.28,i,nt,85.6*,nt
COc1ccc(COc2ccccc2C(=O)Nc2ccccn2)cc1[N+](=O)[O-],97.0,0.37,i,89.8,61.6*,-34.6
O=C(N/N=C\c1c(O)ccc2ccccc12)c1ccc(S(=O)(=O)N2CCCCC2)cc1,16.5,-1.12,i,10.2,99.9*,46.7
O=C(Nc1ncc2c(n1)-c1ccccc1CC2)c1ccc(F)cc1,69.5,nt,i,76.6,2.9,nt
O=C1CC(c2ccco2)Cc2nc(N3CCN(Cc4ccc5c(c4)OCO5)CC3)ncc21 (centres undefined),66.6,0.63,i,64.5,74.7*,50.0
Cc1ccc(OCCCCn2ccnc2C)c(C)c1,nt,-0.41,i,nt,89.4*,nt
CCOc1ccc(-c2c(=O)n(OCc3ccccc3Br)c3ccccc3[n+]2[O-])c(OCC)c1,nt,-0.22,i,nt,-10.1,nt
SMILES,PTEN del growth,Ins promoter up,Autophagy HCS,HCT116 bCat-KO,Lmaj promast,Insulin prom inh
CN(C)CCN(Cc1ccc(Cl)cc1)c1ccccn1,76.5,nt,i,77.9,99.1*,0.0
COc1ccc(-c2c(C#N)c(N)nc3c2CCC3)cc1,nt,-0.15,i,nt,-2.3,nt
Cc1nn(Cc2ccc([N+](=O)[O-])cc2)c(=O)n1-c1ccccc1Cl,nt,-0.8,+,nt,-4.7,nt
COc1ccc(-c2nc3c(c(SCC(=O)N4CCOCC4)n2)COC(C)(C)C3)cc1,87.3,0.18,i,86.0,3.7,60.7*
CCN1/C(=C/c2ccc3cc(C)ccc3[n+]2CC)Sc2ccccc21,1.3*,nt,nt,1.2*,100.5*,-170.3
CCc1ccccc1NC(=O)CSC1=C(C#N)C(c2ccc(O)c(OC)c2)C2=C(CCCC2=O)N1 (centres undefined),43.8,-0.16,i,45.0,2.5,nt
O=C(CSc1nnc(-c2cccnc2)n1-c1ccc(SC(F)F)cc1)N1CCCc2ccccc21,97.2,0.06,i,90.7,88.0*,28.6
O=C(Nc1ccc(S(=O)(=O)Nc2nccs2)cc1)c1cccc(N2C(=O)c3ccccc3C2=O)c1,nt,0.15,i,nt,-5.2,nt
CC(C)c1[nH]nc2c1C1(CCN(Cc3ccccc3)CC1)C(C#N)=C(N)O2,108.0,0.68,i,101.0,-3.2,nt
CC(C)(C)NC(=O)COC(=O)c1ccccc1Nc1ccc(SC(F)F)cc1,19.7,0.58,i,13.7,11.3,nt
COc1ccc(C(=O)C2CCCN(Cc3cn[nH]c3-c3ccccc3)C2)cc1OC (centres undefined),nt,-0.55,i,nt,-2.2,nt
O=S(=O)(NCc1ccc(Cl)cc1)c1cnc[nH]1,100.5,1,+,101.7,-6.3,43.8
O=C1CCCN1CCCNc1ncnc2c1[nH]c1ccc(Cl)cc12,72.5,-0.88,i,64.4,39.4,81.3*
CCC(=O)N1CCc2cc(S(=O)(=O)NCCC(=O)Nc3cc(C)cc(C)c3)ccc21,94.7,-0.92,i,88.5,2.1,nt
NC(=O)COC(=O)c1ccccc1Nc1ccc(SC(F)F)cc1,100.1,0.13,i,86.3,-7.2,3.1
CSCCC(NS(=O)(=O)c1ccc(Cl)cc1)C(=O)OCc1c(Cl)cccc1Cl (centres undefined),61.7,-0.16,i,72.3,99.3*,-46.1
CCC1CCCCN1Cc1ccc(CNS(=O)(=O)c2ccc3c(c2)oc(=O)n3C)o1 (centres undefined),96.3,-0.24,i,87.0,97.6*,12.9
CCC(C(=O)NCCN1CCN(C)CC1)n1c(C)c2cnn(-c3ccccc3)c(=O)c2c1C (centres undefined),92.3,0.97,i,93.0,-4.4,57.7
CCOc1ccc(N(C(=O)/C=C/C(=O)Nc2cc(C)on2)C(C(=O)NC2CCCC2)c2ccccc2C)cc1 (centres undefined),6.1,-0.32,i,8.8,87.0*,10.7
CCOC(=O)C1C(=O)OC2(CCOC(C)(C)C2)C1C(=O)OCC (centres undefined),90.0,-0.43,i,86.2,1.0,-78.6
COc1cc2nc(N3CCN(C(=O)C4COc5ccccc5O4)CC3)nc(N)c2cc1OC (centres undefined),8.8,nt,i,4.6*,49.9,27.3
COc1ccc2[nH]c3c(NCc4ccco4)ncnc3c2c1,15.2,-0.28,i,19.8,51.0*,32.4
COc1ccc(C(=O)Nc2ccc(S(=O)(=O)N3CCCCC3C)cc2)c(OC)c1OC (centres undefined),95.5,?,i,98.5,61.2*,nt
